High-throughput results: PubChem, Center for Chemical Genomics, University of Michigan
Many of the other results were omitted from the sample, so hits are more common in it than they were.
Dicer processing – inhibitors of Dicer pre-microRNA processing, primary screen, biochemical, cat-ELCCA, chemiluminescence. AID 1347074, 2019. z-score at 25 µM. actives 6% (n = 47,000). cat-ELCCA pre-miR-21 Dicer processing; hits give high values; in the data active means z-score above about 3, passing the limit was not always enough;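 further: plate controls were vehicle for no effect and no enzyme for full effect; higher signal means more uncleaved substrate so more Dicer inhibition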
* marks the source's active call; other numbers are inactive results.

SMILES	Dicer processing
CCOC(=O)C(NC(=O)c1cccc(C)c1)(Nc1cccc(C)n1)C(F)(F)F (stereo not drawn)	-1.6
CCCCN(C)CC(O)Cn1c2ccccc2c2ccccc21 (stereo not drawn)	0.49
CCSCCOC(=O)C1=C(C)NC2=C(C(=O)CCC2)C1c1ccc(OC)cc1OC (stereo not drawn)	0.01
CCOC(=O)c1cnc2c(C)cc(C)cc2c1Nc1ccc(N(C)C)cc1	2.9
Cn1c(=O)[nH]c(=O)c2c1nc(NCCCO)n2CCO	-0.15
CCOC(=O)c1c(N=Cc2ccccc2Cl)n[nH]c1C	-2.5
CN(NC(=O)c1cccs1)c1ccc([N+](=O)[O-])cn1	-0.36
CCOC(=O)c1cnc(C(F)(F)F)nc1Sc1n[nH]c(-c2cc(Cl)cc(Cl)c2)n1	-0.46
O=C1CC(C(F)(F)F)=NN1c1ccccc1	0.11
COc1ccc(/C=N/NC(=S)NN)cc1	-7.3
Cc1[nH]n(-c2ccccc2)c(=O)c1N=Nc1c(C)n(C)n(-c2ccccc2)c1=O	-4
CC(=O)Nc1ccc(S(=O)(=O)Oc2ccccc2Cl)cc1	-1.1
CCCCSc1n[nH]c(=S)s1	0.57
O=C(NCc1ccncc1)c1cc2n(n1)C(C(F)(F)F)CC(c1ccco1)N2 (stereo not drawn)	0.35
CC(=O)c1ccc(N2CCN(S(=O)(=O)c3ccc(CNC(=O)c4ccccc4)s3)CC2)cc1	-0.67
Cc1cc(C)c(-n2c(SCc3nc(COc4ccc([N+](=O)[O-])cc4)no3)n[nH]c2=O)c(C)c1	1.2
CCN(CC)C(=O)Cn1cc(C(=O)c2ccco2)c2ccccc21	-0.38
COc1ccc(COC(=O)C2=C(C)NC3=C(C(=O)CC(C)(C)C3)C2c2coc3ccccc3c2=O)cc1 (stereo not drawn)	-0.99
CC(C)(C)C(CCC(=O)O)CC(=O)O (stereo not drawn)	0.71
CCCCn1c(C)cc(=S)cc1C	4.5*
CC(C)c1ccc(NC(=O)CSc2nnc(OC(=O)N(C)C)n2-c2ccccc2)cc1	-1.7
CSc1nc2c(c(=O)n1C)C1(CCCC1)Cc1ccccc1-2	4.2*
O=C(CSc1nnc(-c2ccc(C(F)(F)F)cn2)s1)Nc1ccccc1	-1.3
O=C(O)CCCCCNc1ncnc2c1oc1ccccc12	0.03
Cc1cccc(C(c2c[nH]c3ccccc23)c2c[nH]c3ccccc23)c1O	1.2
SMILES	Dicer processing
CCOCCOC(=O)C1=C(C)NC2=C(C(=O)CC(c3ccccc3)C2)C1c1ccc(F)cc1 (stereo not drawn)	1.6
CCc1cc2c(cc1C(=O)CSc1ncccc1C(=O)O)C(C)(C)CCC2(C)C	0.7
O=c1[nH][nH]c(=S)n1C1Cc2ccccc2C1	0.51
CC(NC(=S)Nc1ccc(Oc2ccc(Cl)cc2)cc1)c1ccccc1 (stereo not drawn)	3.9*
CN1CCN(C(=O)Oc2ccccc2)CC1	3.8*
Cn1c(=O)c2c(c3ccccc31)OC(=O)CC2c1ccc2c(c1)OCO2 (stereo not drawn)	1
C=CCOC(=O)c1sc(N2C(=O)c3oc4ccc(C)cc4c(=O)c3C2c2ccc(O)cc2)nc1C (stereo not drawn)	3.3*
Cc1cc(F)ccc1S(=O)(=O)Nc1ccc2oc(=O)sc2c1	7.8*
Cc1ccc(C(=O)CC2(O)C(=O)N(Cc3ccccc3)c3ccc(Br)cc32)s1 (stereo not drawn)	3.6*
Nc1ccc(C(=O)O)c2c(C(=O)O)cccc12	-0.03
Cc1ccc(-n2nnnc2SCc2nc(-c3cccc([N+](=O)[O-])c3)no2)c(C)c1	-0.44
Cc1c2c(=O)n(-c3nc4ccccc4s3)nc-2cc(O)n1Cc1ccccc1	0.33
CCOc1ccc(C2c3c(oc4ccc(C)cc4c3=O)C(=O)N2c2nc(C)c(C)s2)cc1OC (stereo not drawn)	0.85
NNC(=S)Nc1cccc(C(F)(F)F)c1	0.04
O=C(O)c1sc(C(=O)O)c(-c2ccco2)c1-c1ccco1	-0.5
O=C(CSc1nc2ccccc2nc1SCC(=O)N1CCOCC1)N1CCOCC1	1.5
Nc1nnc(-c2ccc(Cl)cc2)s1	8.7*
O=C(O)Cc1nc2nc3c(c(=O)n2[nH]1)CCC3	1.6
CCN(C(=O)c1sc(NC(=O)c2cccs2)c(C#N)c1C)C1CCCCC1	-0.77
CC1=NN(c2ccc(C(=O)O)cc2)C(=O)C1	-2.2
Cn1c(CN2CCOCC2)nnc1SCc1ccc(Cl)cc1	2.4
NC(=O)C1(N2CCCCC2)CCN(C2CC(=O)N(c3ccccc3)C2=O)CC1 (stereo not drawn)	-1.3
Cc1ccc(S(=O)(=O)Nc2ccc(N(C)S(=O)(=O)c3ccc(C)cc3)cc2)cc1	0.4
Cc1nn2c(=O)c(NC(=O)c3ccc(F)cc3)cnc2s1	-2.4
CC(=O)Nc1c(F)cc(F)cc1[N+](=O)[O-]	-0.41
SMILES	Dicer processing
O=c1[nH][nH]c(=O)n1CCCc1cc2cccc3ccc4cccc1c4c32	3.7*
COc1ccc(Oc2c(C(F)(F)F)oc3c(CN4CCCCC4)c(O)ccc3c2=O)cc1	-0.53
CC(C)c1ccc(NC(=S)NN)cc1	1
S=c1[nH]nc(CSCc2cccc3ccccc23)n1C1CCCCC1	3.6*
Cc1ccc(S(=O)(=O)N(C(=O)c2cccnc2)c2ccc3oc(=O)sc3c2)c(C)c1	8.4*
CC(C)OC(NC(=O)c1ccccc1)(C(F)(F)F)C(F)(F)F	0.04
C/C(COc1ccc(Cl)cc1Cl)=N\OC(=O)c1c(-c2ccccc2)noc1C	-1.4
Cc1ccc(-n2ncc(N(C)n3cccc3)c(Cl)c2=O)cc1	-0.98
CC(C)c1c(O)nc(SCCN2CCOCC2)[nH]c1=O	-0.1
C=CCN1C(=O)C2(/C(=C(/O)c3ccccc3)C(=O)C(=O)N2CCCN2CCOCC2)c2ccccc21 (stereo not drawn)	3.5*
CSc1sc(-c2nc(C)cs2)c(C)c1-c1ccn[nH]1	-0.56
Cc1c(C)c(C)c2[nH]c(-c3ccc4c(c3)OCO4)nc2c1C	0.22
Oc1ccc2ccccc2c1CNc1nc(-c2ccccc2)cs1	-2.2
COc1cc(NC(=S)N2CCN(c3ccccc3OC)CC2)c(OC)cc1Cl	0.52
O=C(Cn1nnc2sc3c(c2c1=O)CCCC3)Nc1ccc(F)cc1	-1.1
O=C(Cn1cc(C(=O)C2CC2)c2ccccc21)NCCOc1ccc(Cl)cc1	0.97
Cc1ccc(-c2csc(Nc3ccc(S(N)(=O)=O)cc3)n2)cc1	7.1*
Cc1c(Br)c([N+](=O)[O-])nn1CC(=O)N1CCN(C)CC1	0.97
CN(C)/C=C(\C#N)C(=O)Nc1ccccn1	-0.63
O=S(=O)(Nc1ccccc1N1CCOCC1)c1ccc(-c2ccccn2)s1	4.8*
CC(C)OC(=O)c1cccc(C(=O)OC(C)C)n1	1.7
Cc1cccc(Nc2nc(-c3ccc(O)c(O)c3)cs2)n1	5.2*
Cc1ccccc1-c1n[nH]c(=S)o1	-1.2
O=C1NCCN=C(c2ccccc2)c2ccccc21	0.36
CN(C)c1ccc(C2C(C(=O)OC(C)(C)C)C(=O)CC(C)(O)C2C(=O)OC(C)(C)C)cc1 (stereo not drawn)	1
CCOC(=O)C(=CNc1cc(C)nn1C)C(=O)OCC	0.08
S=C(Nc1ccc2[nH]ccc2c1)Nc1ccccc1N1CCOCC1	4.6*
CC(C)C(=O)N(c1ccc2oc(=O)sc2c1)S(=O)(=O)c1ccc(F)cc1	-3.1
